# Source: paper doi:10.1101/2024.03.05.583629
# Target: pT7_6His-AlfaTag-HOXD13 (human, UniProt P35453 263-343)
# Experiment: PADIT-seq
# Conditions: dsDNA, one strand shown
# Sequence of pT7_6His-AlfaTag-HOXD13 (P35453 263-343): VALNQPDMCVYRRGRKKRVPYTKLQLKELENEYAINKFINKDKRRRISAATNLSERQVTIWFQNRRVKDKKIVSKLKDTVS
row,Sequence,binding signal [log2FC]
1,CTCGAGGATATCAAGATCTGGCCTCGGCCGCACCCGCGGAACCTCTAGCTAGCCGACTCACTATAGGGATAATCGCCCTGAGCAAAGACC,-1.02 ± 0.126
2,CTCGAGGATATCAAGATCTGGCCTCGGCGGAATAAAAGGAACCTCTAGCTAGCCGACTCACTATAGGGATAATCGCCCTGAGCAAAGACC,0.87 ± 0.0838
3,CTCGAGGATATCAAGATCTGGCCTCGGCGTTTTATCGGGAACCTCTAGCTAGCCGACTCACTATAGGGATAATCGCCCTGAGCAAAGACC,1.63 ± 0.0875
4,CTCGAGGATATCAAGATCTGGCCTCGGCCTTTTAGGCGGAACCTCTAGCTAGCCGACTCACTATAGGGATAATCGCCCTGAGCAAAGACC,-0.31 ± 0.108
5,CTCGAGGATATCAAGATCTGGCCTCGGCCTTCTAAAAGGAACCTCTAGCTAGCCGACTCACTATAGGGATAATCGCCCTGAGCAAAGACC,0.087 ± 0.127
6,CTCGAGGATATCAAGATCTGGCCTCGGCCTTTTACCGGGAACCTCTAGCTAGCCGACTCACTATAGGGATAATCGCCCTGAGCAAAGACC,0.698 ± 0.0877
7,CTCGAGGATATCAAGATCTGGCCTCGGCTACTGGGCGGGAACCTCTAGCTAGCCGACTCACTATAGGGATAATCGCCCTGAGCAAAGACC,-1.09 ± 0.112
8,CTCGAGGATATCAAGATCTGGCCTCGGCGAGATAAAAGGAACCTCTAGCTAGCCGACTCACTATAGGGATAATCGCCCTGAGCAAAGACC,0.43 ± 0.0919
9,CTCGAGGATATCAAGATCTGGCCTCGGCTCCTTAAAAGGAACCTCTAGCTAGCCGACTCACTATAGGGATAATCGCCCTGAGCAAAGACC,1.08 ± 0.104
10,CTCGAGGATATCAAGATCTGGCCTCGGCTTTTTACAAGGAACCTCTAGCTAGCCGACTCACTATAGGGATAATCGCCCTGAGCAAAGACC,3.28 ± 0.0787
11,CTCGAGGATATCAAGATCTGGCCTCGGCCGCCCATTCGGAACCTCTAGCTAGCCGACTCACTATAGGGATAATCGCCCTGAGCAAAGACC,-0.894 ± 0.121
12,CTCGAGGATATCAAGATCTGGCCTCGGCGCCATAAAAGGAACCTCTAGCTAGCCGACTCACTATAGGGATAATCGCCCTGAGCAAAGACC,2.57 ± 0.0659
13,CTCGAGGATATCAAGATCTGGCCTCGGCTTCCTAAAAGGAACCTCTAGCTAGCCGACTCACTATAGGGATAATCGCCCTGAGCAAAGACC,-0.635 ± 0.152
